# Values joined by “and” are separate entries in the source; they are usually repeats but may differ in a detail not shown here. Equal entries are not always repeated. Records with an inconclusive call do not appear. Some compounds were tested as several samples or in several runs, with calls that do not always agree. Active and inactive are the calls of the source. The calls were made as follows, unless noted: active = hit-call score of the fitted dose curve at least 0.9, where 1 is the maximum; inconclusive = response in the unintended direction; inactive = score below 0.9.
# System: IYD (gene 389434)
# Experiment: CCTE_GLTED_hIYD: CCTE's human Iodotyrosine Deiodinase (xIYD) Inhibition Assay, Great Lakes Toxicology and Ecology Division (GLTED) Lab (AID 2284317);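 also: cell-free human IYD enzyme made in baculovirus insect cells; iodide freed from monoiodotyrosine measured by cerium arsenite color change at 420 nm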
# Conditions: not given
# Outline: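 In the IYD assay, iodide released from MIT by insect-cell-expressed human enzyme was quantified after 3 h via Sandell-Kolthoff rate at 420 nm, with plate-wise normalization to MNT and solvent controls.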
SMILES,AC50,outcome
O=S1(=O)OC(c2cc(Br)c(O)c(Br)c2)(c2cc(Br)c(O)c(Br)c2)c2ccccc21,117 µM (active),–
O=C(Nc1ccc(Br)cc1)c1cc(Br)cc(Br)c1O,118 µM (active) and 100 µM (active),inactive
Oc1cc(Cl)c(Cl)cc1Cl,–,inactive
CCCCCCCCCCCCc1cccc(S(=O)(=O)O)c1,89.9 µM (active),–
CCCCCCCCCCCCOS(=O)(=O)O,62.8 µM (active) and 56.8 µM (active),–
Nc1ccc(N)cc1,–,inactive
O=C(CCl)Nc1ccccc1,–,inactive

# System: not listed separately
# Experiment: CCTE_Mundy_HCI_iCellGluta_NOG_NeuriteLength: CCTE's Neurite Outgrowth Assay in iCellGluta cells for Neurite Length, Mundy Lab (AID 2284318)
# Conditions: not given
# Outline: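 Automated high-content imaging of betaIII-tubulin (Alexa Fluor-488) and Hoechst-stained cells gave neurite length, normalized to the DMSO baseline.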
SMILES,outcome,AC50
CC(C)[C@@H](Nc1ccc(C(F)(F)F)cc1Cl)C(=O)OC(C#N)c1cccc(Oc2ccccc2)c1 (stereo partly drawn),inactive,–
CCOCn1c(-c2ccc(Cl)cc2)c(C#N)c(Br)c1C(F)(F)F,–,14.1 µM (active)
Cc1cc(C(F)(C(F)(F)F)C(F)(F)F)ccc1NC(=O)c1cccc(I)c1C(=O)NC(C)(C)CS(C)(=O)=O,inactive,–
CC1(C)[C@H](C(=O)O[C@H](C#N)c2cccc(Oc3ccccc3)c2)[C@@H]1/C=C(\Cl)C(F)(F)F,inactive,–
OC(Cc1ccccc1Cl)(Cn1[nH]cnc1=S)C1(Cl)CC1 (stereo not drawn),inactive,–
CS(=O)(=O)c1ccc(C(=O)C2C(=O)CCCC2=O)c(Cl)c1COCC(F)(F)F,–,25 µM (active)
Cc1ccccc1OP(=O)(Oc1ccccc1C)Oc1ccccc1C,–,8.67 µM (active)

# System: not listed separately
# Experiment: CCTE_Deisenroth_5AR_NBTE_donor: CCTE's 5alpha-reductase NanoBRET Target Engagement Assay […], Deisenroth Lab (AID 2284319; active = hit-call score of the fitted dose curve at least 0.9, where 1 is the maximum; inactive = score below 0.9)
# Conditions: actives raise or lower the signal
# Outline: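 In this secondary endpoint, donor luminescence from SRD5A2-NanoLuc in transfected HEK293T flags artifacts. Test chemical (10 nM - 29.9 uM) is present five hours, tracer the last two; mock-tracer wells run plate-matched; data fitted bidirectionally against DMSO.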
SMILES,outcome,AC50
O=S1(=O)OC(c2cc(Br)c(O)c(Br)c2)(c2cc(Br)c(O)c(Br)c2)c2ccccc21,inactive,–
CCC[CH2][Sn]([Cl])([Cl])[CH2]CCC,–,4.46 µM (active)
O=c1nc(O)n(Cl)c(=O)n1Cl,inactive,–
O=[N+]([O-])c1ccccc1O,inactive,–
N#CCCC(Br)(C#N)CBr (stereo not drawn),–,62.1 µM (active)
CCOP(=S)(OCC)O/N=C(\C#N)c1ccccc1,inactive,–
CC(=Cc1ccccc1)[N+](=O)[O-],inactive,–
O=c1[nH]c(=O)n(Cl)c(=O)n1Cl,inactive,–

# System: not listed separately
# Experiment: CCTE_Deisenroth_5AR_NBTE_acceptor: CCTE's 5alpha-reductase NanoBRET Target Engagement Assay - Autofluorescence Screen, Deisenroth Lab (AID 2284321; active = hit-call score of the fitted dose curve at least 0.9, where 1 is the maximum; inactive = score below 0.9;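 also: compound fluorescence in the acceptor channel under 460 nm excitation flags autofluorescence artifacts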)
# Conditions: actives raise or lower the signal
# Outline: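 Autofluorescence counter-screen: chemicals at an assumed nominal 100 uM in DMSO were scanned in three independent runs with 460 nm excitation. Gain or loss of acceptor signal was fitted bidirectionally against DMSO.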
SMILES,outcome,AC50
O=S1(=O)OC(c2cc(Br)c(O)c(Br)c2)(c2cc(Br)c(O)c(Br)c2)c2ccccc21,inactive,–
CCC[CH2][Sn]([Cl])([Cl])[CH2]CCC,–,5.59 µM (active)
O=c1nc(O)n(Cl)c(=O)n1Cl,inactive,–
O=[N+]([O-])c1ccccc1O,inactive,–
N#CCCC(Br)(C#N)CBr (stereo not drawn),–,54.4 µM (active)
CCOP(=S)(OCC)O/N=C(\C#N)c1ccccc1,inactive,–
CC(=Cc1ccccc1)[N+](=O)[O-],inactive,–
O=c1[nH]c(=O)n(Cl)c(=O)n1Cl,inactive,–

# System: SRD5A2 (gene 6716)
# Experiment: CCTE_Deisenroth_5AR_NBTE_ratio: CCTE's 5alpha-reductase NanoBRET Target Engagement Assay - Ratio, Deisenroth Lab (AID 2284322; active = hit-call score of the fitted dose curve at least 0.9, where 1 is the maximum; inactive = score below 0.9)
# Conditions: actives raise or lower the signal
# Outline: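 HEK293T cells transiently expressing an SRD5A2-NanoLuc fusion (20 h post-transfection) were exposed to test chemical (10 nM - 29.9 uM, 8 points) for 3 h, then testosterone tracer for a further 2 h. Acceptor/donor BRET ratio was fitted bidirectionally against DMSO baseline.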
SMILES,AC50,outcome
O=S1(=O)OC(c2cc(Br)c(O)c(Br)c2)(c2cc(Br)c(O)c(Br)c2)c2ccccc21,4.66 µM (active),–
CCC[CH2][Sn]([Cl])([Cl])[CH2]CCC,13 µM (active),–
O=c1nc(O)n(Cl)c(=O)n1Cl,–,inactive
O=[N+]([O-])c1ccccc1O,50 µM (active),–
N#CCCC(Br)(C#N)CBr (stereo not drawn),69.9 µM (active),–
CCOP(=S)(OCC)O/N=C(\C#N)c1ccccc1,20.1 µM (active),–
CC(=Cc1ccccc1)[N+](=O)[O-],–,inactive
O=c1[nH]c(=O)n(Cl)c(=O)n1Cl,–,inactive

# System: not listed separately
# Experiment: IUF_NPC1_cytotoxicity_72hr: Cytotoxicity Assessment at 72 hours in the Leibniz Research Institute for Environmental Medicine (IUF) Neural Progenitor Cell Proliferation Assay (NPC1) (AID 2284332);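 also: rising LDH signal means more cytotoxicity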
# Conditions: not given
# Method: IUF_NPC1 is a cell-based, multiplexed assay that uses hNPC, a human primary neural progenitor cells, with measurements taken at 72 hours after chemical dosing in a 96-well plate. Human neural progenitor cells (hNPC) are generated from human fetal brain cortex at gestational week (GW) 16-19. Grown in suspension culture and under proliferative conditions (proliferation media and growth factors), these cells represent neural progenitor cell proliferation. In the NPC1 assay, hNPC's are exposed to the test compound for 72h. Cell proliferation is assessed as an increase in sphere area using automated phase contrast imaging and as incorporation of Bromodeoxyuridine (BrdU) during DNA synthesis using a luminescence-based cell proliferation ELISA. In parallel, the cell viability is assessed using an alamar blue viability assay and the cytotoxicity using a lactate dehydrogenase dependent membrane integrity assay.IUF_NPC1_cytotoxicity_72hr is one of 4 assay components measured from the IUF_NPC1 assay. It is designed to measure cytotoxicity at 72 hrs due to loss of membrane integrity. LDH measurements are performed from medium supernatants of each well and are based on the reduction of resazurin to resorufin measured as fluorescence signal (relative fluorescence unit) in a multiplate reader. Data from the IUF_NPC1_cytotoxicity_72hr component was analyzed at the endpoint IUF_NPC1_cytotoxicity_72hr in the positive analysis fitting direction relative to the dynamic range and baseline of activity. Using a type of viability reporter, gain-of-signal activity can be used to understand cytotoxicity effects.
# After the cell expansion period, the cells are cultured for up to four weeks in which they are passaged every week. Between one to three days after passaging, depending on the size chosen for passaging, spheres at a size of 0.3 mm are used in the assay. For the assessment of neural progenitor cell proliferation, the spheres are plated in poly-Hema coated 96-well U-bottom plates filled with proliferation medium containing growth factors (EGF and FGF). One 0.25 - 0.35 mm big sphere is plated in the middle of each well. Within 3 days NPCs proliferate and grow in size. Cultivation during the test method is performed at 37C and 5% CO2 at a pH of 7.2-7.6. As a positive control, spheres are cultivated in the absence of growth factors (EGF and FGF), which dramatically reduces proliferation. Exposure starts on the plating day (day 0) and is continued over three days, without chemical renewal, until the experiment is terminated. The assay is terminated by the assessment of cell viability, cytotoxicity, and proliferation by BrdU. All endpoints are generated from the same experimental run and from each well/sphere in the 96-well plate.
SMILES,outcome,AC50
CNC(=O)CSP(=O)(OC)OC,inactive,–
CCOCn1c(-c2ccc(Cl)cc2)c(C#N)c(Br)c1C(F)(F)F,–,50.4 µM (active)
Cc1cc(C(F)(C(F)(F)F)C(F)(F)F)ccc1NC(=O)c1cccc(I)c1C(=O)NC(C)(C)CS(C)(=O)=O,inactive,–
CC1(C)[C@H](C(=O)O[C@H](C#N)c2cccc(Oc3ccccc3)c2)[C@@H]1/C=C(\Cl)C(F)(F)F,inactive,–
OC(Cc1ccccc1Cl)(Cn1[nH]cnc1=S)C1(Cl)CC1 (stereo not drawn),inactive,–
CS(=O)(=O)c1ccc(C(=O)C2C(=O)CCCC2=O)c(Cl)c1COCC(F)(F)F,inactive,–
O=S1OC[C@@H]2[C@H](CO1)[C@]1(Cl)C(Cl)=C(Cl)[C@@]2(Cl)C1(Cl)Cl (stereo partly drawn),inactive,–

# System: not listed separately
# Experiment: CCTE_Mundy_HCI_iCellGluta_NOG_NeuronCount: CCTE's Neurite Outgrowth Assay in iCellGluta cells for Neuron Count, Mundy Lab (AID 2284340);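 also: cells fixed about 48 h after compound addition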
# Conditions: not given
# Outline: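 Neuron count read by automated high-content imaging of Hoechst 33342 and betaIII-tubulin/Alexa Fluor-488 labelling in human iPSC glutamatergic neurons. Activity fitted relative to DMSO.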
SMILES,AC50,outcome
CCOCn1c(-c2ccc(Cl)cc2)c(C#N)c(Br)c1C(F)(F)F,27.1 µM (active),–
Cc1cc(C(F)(C(F)(F)F)C(F)(F)F)ccc1NC(=O)c1cccc(I)c1C(=O)NC(C)(C)CS(C)(=O)=O,–,inactive
CC1(C)[C@H](C(=O)O[C@H](C#N)c2cccc(Oc3ccccc3)c2)[C@@H]1/C=C(\Cl)C(F)(F)F,–,inactive
OC(Cc1ccccc1Cl)(Cn1[nH]cnc1=S)C1(Cl)CC1 (stereo not drawn),50 µM (active),–
CS(=O)(=O)c1ccc(C(=O)C2C(=O)CCCC2=O)c(Cl)c1COCC(F)(F)F,–,inactive
Cc1ccccc1OP(=O)(Oc1ccccc1C)Oc1ccccc1C,13.5 µM (active),–

# System: not listed separately
# Experiment: CCTE_Mundy_HCI_iCellGluta_NOG_NeuriteCount: CCTE's Neurite Outgrowth Assay in iCellGluta cells for Neurite Count, Mundy Lab (AID 2284342);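 also: chemical exposure about 48 hours starting 2 hours after plating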
# Conditions: not given
SMILES,AC50,outcome
CCOCn1c(-c2ccc(Cl)cc2)c(C#N)c(Br)c1C(F)(F)F,21.3 µM (active),–
Cc1cc(C(F)(C(F)(F)F)C(F)(F)F)ccc1NC(=O)c1cccc(I)c1C(=O)NC(C)(C)CS(C)(=O)=O,–,inactive
CC1(C)[C@H](C(=O)O[C@H](C#N)c2cccc(Oc3ccccc3)c2)[C@@H]1/C=C(\Cl)C(F)(F)F,–,inactive
OC(Cc1ccccc1Cl)(Cn1[nH]cnc1=S)C1(Cl)CC1 (stereo not drawn),–,inactive
CS(=O)(=O)c1ccc(C(=O)C2C(=O)CCCC2=O)c(Cl)c1COCC(F)(F)F,25.3 µM (active),–
Cc1ccccc1OP(=O)(Oc1ccccc1C)Oc1ccccc1C,12.5 µM (active),–
